{
  "source": "PubChem BioAssay AID1159606",
  "about": "(Sanford-Burnham Center for Chemical Genomics, 2016)",
  "note": "Screen size: about 360,000 compounds; about 7,300 (2%) were called active. Rule as the data show it: active = inhibition above about 50%; inactive = the rest. Many of the other results were omitted from the sample, so actives are more common in it than they were.",
  "data": [
    {"assay": "inhibitors of TWEAK-Fn14 signaling, primary screen, luciferase reporter cells, uHTS (AID 1159606)", "details": "TWEAK-stimulated Fn14 reporter cells, luciferase luminescence, 8 h; at 10 µM; stronger effect = higher value", "values": [
      {"smiles": "CC(Nc1nc(C(F)(F)F)nc2ccccc12)c1cccs1", "note": "(stereo not drawn)", "inhibition": "60.9% (active)"},
      {"smiles": "CC(=O)c1ccc(OCCCC(=O)Nc2ccc(C)c(S(=O)(=O)N3CCOCC3)c2)cc1", "inhibition": "-0.59% (inactive)"},
      {"smiles": "CN1OC[C@@H]2CN(S(=O)(=O)c3cccc(C(F)(F)F)c3)[C@H](c3ccc(-c4cc5ccccc5o4)cc3)C[C@@H]21", "inhibition": "62.2% (active)"},
      {"smiles": "COc1cc2c(C(=O)O)c(C)n(C)c2c2ccccc12", "inhibition": "14% (inactive)"},
      {"smiles": "COc1ccc(N(CC(=O)Nc2cc(OC)ccc2OC)S(=O)(=O)c2c(C)noc2C)cc1", "inhibition": "-0.61% (inactive)"},
      {"smiles": "CCNC(=O)C1(C)CCN(Cc2ccc(C(=O)OCC)o2)C1", "note": "(stereo not drawn)", "inhibition": "1.05% (inactive)"},
      {"smiles": "CCOC(=O)[C@]12CCC=C1N(Cc1ccco1)C(=O)[C@H](CC(=O)N1CCSCC1)C2", "inhibition": "13.3% (inactive)"},
      {"smiles": "CNC(=O)C1CN(C(=O)c2cccc(S(=O)(=O)N3CCc4ccccc43)c2)c2ccccc2O1", "note": "(stereo not drawn)", "inhibition": "11.3% (inactive)"},
      {"smiles": "Cc1ccc(OCC(=O)c2cc(C)n(Cc3ccco3)c2C)c([N+](=O)[O-])n1", "inhibition": "42.9% (inactive)"},
      {"smiles": "CC(=O)N1Cc2cc(C(=O)NCc3cccc(F)c3)nc(-c3cccc(C4=CCCCC4)c3)c2[C@H]1CCO", "inhibition": "24.6% (inactive)"},
      {"smiles": "O=C(NCC(c1ccco1)N1CCc2ccccc2C1)c1ccccc1Cl", "note": "(stereo not drawn)", "inhibition": "-3.94% (inactive)"},
      {"smiles": "CC(C)[C@@H]1NC(=O)c2cc([N+](=O)[O-])cc(I)c2NCCC[C@@H](C(=O)NC(CC(=O)O)C(N)=O)NC(=O)[C@H](CO)NC1=O", "note": "(stereo partly drawn)", "inhibition": "-9.29% (inactive)"},
      {"smiles": "Cc1ccc(N(CC(=O)NC2CCCCC2)C(=O)CCCC(=O)Nc2ccccn2)c(C)c1", "inhibition": "-5.23% (inactive)"},
      {"smiles": "CCCCOC(=O)Nc1sc2nc(C)cc(C)c2c1-n1cccc1", "inhibition": "0.84% (inactive)"},
      {"smiles": "CC(=O)Nc1ccc(S(=O)(=O)Nc2nc3n(n2)C(c2ccccc2)CC(=O)N3)cc1", "note": "(stereo not drawn)", "inhibition": "-1.82% (inactive)"},
      {"smiles": "Cc1cc2c(cc1S(=O)(=O)NCc1ccc(Cl)cc1)OCC(=O)N2", "inhibition": "-8.95% (inactive)"},
      {"smiles": "CC1CN(c2cc(=O)n(Cc3ccc(F)cc3)c(=O)[nH]2)CC(C)O1", "note": "(stereo not drawn)", "inhibition": "-5.29% (inactive)"},
      {"smiles": "O=C(CSc1nnc(-c2cccnc2)n1Cc1ccco1)c1ccc(Cl)c(Cl)c1", "inhibition": "62.2% (active)"},
      {"smiles": "CCCCCC(=O)Nc1ccc(-c2cn3cccnc3n2)cc1", "inhibition": "-20.2% (inactive)"},
      {"smiles": "Cc1cc(C(=O)COc2ccccc2Cl)c(C)n1C1CC1", "inhibition": "-10.6% (inactive)"},
      {"smiles": "C[C@@H]1CN([C@@H](C)CO)C(=O)CCCn2nncc2CO[C@H]1CN(C)Cc1ccc(C(F)(F)F)cc1", "inhibition": "1.47% (inactive)"},
      {"smiles": "CC(C)(C)Oc1ccccc1Nc1nc(NCCO)nc(N2CCCC2)n1", "inhibition": "-8.68% (inactive)"},
      {"smiles": "COc1ccc(Nc2cc(=O)oc3ccccc23)cc1", "inhibition": "12.8% (inactive)"},
      {"smiles": "COc1ccccc1C(=O)NCCn1cc(SCC(=O)NCc2ccco2)c2ccccc21", "inhibition": "8.15% (inactive)"},
      {"smiles": "Cc1ccc(CN2CCCOCCS2(=O)=O)cc1", "inhibition": "-9.75% (inactive)"},
      {"smiles": "Cc1c(Cl)c([N+](=O)[O-])nn1CC(=O)NCC1CCCO1", "note": "(stereo not drawn)", "inhibition": "12.8% (inactive)"},
      {"smiles": "Cc1oc2c(C)c3oc(=O)c(CC(=O)N[C@@H](CC(C)C)C(=O)N[C@@H](Cc4ccccc4)C(=O)O)c(C)c3cc2c1C", "inhibition": "-9.29% (inactive)"},
      {"smiles": "CCc1ccc2c(c1)C1(NN=C(c3ccccc3)S1)C(=O)N2", "note": "(stereo not drawn)", "inhibition": "87.5% (active)"},
      {"smiles": "CC1(C(=O)NNC(=S)NCC2CCCO2)CC1(Cl)Cl", "note": "(stereo not drawn)", "inhibition": "5.56% (inactive)"},
      {"smiles": "COc1cc(/C=C(/NC(=O)c2ccc(Cl)cc2Cl)C(=O)O)cc(OC)c1OC", "inhibition": "15.3% (inactive)"},
      {"smiles": "O=S(=O)(NCc1ccccn1)c1ccc(Br)s1", "inhibition": "-7.41% (inactive)"},
      {"smiles": "Cc1nn(Cc2ccc(Cl)c(Cl)c2)c(C)c1NC(=O)c1cc(C2CC2)on1", "inhibition": "-9.69% (inactive)"},
      {"smiles": "CCOC(=O)N1CCN(C(=O)Cn2cnc3ccccc3c2=O)CC1", "inhibition": "-13.1% (inactive)"},
      {"smiles": "O=C(Nc1ccc(N2CCCC2=O)cc1)c1cncc(Br)c1", "inhibition": "50.3% (active)"},
      {"smiles": "O=C1OC(Oc2ccc(Br)cc2)(c2ccccc2)c2ccccc21", "note": "(stereo not drawn)", "inhibition": "7.48% (inactive)"},
      {"smiles": "C=CCOc1cccc(CNn2cn[nH]c2=S)c1", "inhibition": "22.9% (inactive)"},
      {"smiles": "COc1cc(N2C(=O)CC3(CCCC3)CC2=O)cc(OC)c1OC", "inhibition": "15.3% (inactive)"},
      {"smiles": "O=C(Nc1ccccn1)C1CCN(S(=O)(=O)c2ccccc2)CC1", "inhibition": "-18.5% (inactive)"},
      {"smiles": "COc1cc(SC)ccc1C(=O)NNC(=O)C1COc2ccccc2O1", "note": "(stereo not drawn)", "inhibition": "-29.7% (inactive)"},
      {"smiles": "COc1ccc(-n2nnnc2SCC(=O)NCc2cccs2)cc1", "inhibition": "-2.38% (inactive)"},
      {"smiles": "Cc1ccc(C2=NN(C(=O)COc3ncnc4ccccc34)C(c3ccco3)C2)cc1", "note": "(stereo not drawn)", "inhibition": "-54.3% (inactive)"},
      {"smiles": "Cc1ccc2nc(NC(=O)C3CCN(S(=O)(=O)c4ccc5c(c4)oc(=O)n5C)CC3)sc2c1", "inhibition": "61.3% (active)"},
      {"smiles": "Cc1nc(SC(C)C)[nH]c(=O)c1Cc1ccccc1", "inhibition": "3.45% (inactive)"},
      {"smiles": "CC1CC(C)CN(S(=O)(=O)c2ccc(C(=O)NN3CCOCC3)cc2)C1", "note": "(stereo not drawn)", "inhibition": "15.8% (inactive)"},
      {"smiles": "COc1ccc(NC(=S)NC2CCS(=O)(=O)C2)cc1", "note": "(stereo not drawn)", "inhibition": "-0.47% (inactive)"},
      {"smiles": "Cc1cc2nc(-c3ccc(NC(=O)c4cccnc4)cc3)oc2cc1C", "inhibition": "52.2% (active)"},
      {"smiles": "CN(C)c1ccnc2sc3c(=O)n(Cc4ccccc4)cnc3c12", "inhibition": "69.3% (active)"},
      {"smiles": "Cc1ccc2nc(-c3ccc(Br)cc3)cn2c1", "inhibition": "98.8% (active)"},
      {"smiles": "N/C(=N\\OC(=O)Nc1ccccc1)c1ccno1", "inhibition": "-22.1% (inactive)"},
      {"smiles": "N#Cc1ccccc1CN1C(=O)S/C(=C/c2cccn2-c2cccc(C(=O)O)c2)C1=O", "inhibition": "0.32% (inactive)"},
      {"smiles": "CCCCC[C@H](C)N1C[C@@H](COCc2ccccc2)Oc2cc(N3CC[C@@H](N(C)C)C3)ccc2S1(=O)=O", "inhibition": "-25% (inactive)"},
      {"smiles": "CC(C)C(NC(=O)C1CCC(C(C)(C)C)CC1)C(=O)NCCCN1CCCCC1", "note": "(stereo not drawn)", "inhibition": "-11.2% (inactive)"},
      {"smiles": "O=C(CCl)NNc1cccc(Cl)n1", "inhibition": "-23.4% (inactive)"},
      {"smiles": "CC1(C(=O)NS(=O)(=O)c2ccc(C#N)cc2)CCN1C(=O)c1ccc(C2CCCCC2)cc1", "note": "(stereo not drawn)", "inhibition": "24.4% (inactive)"},
      {"smiles": "CCCNC(=O)c1c(Cl)cnn1-c1ccc(C)cc1", "inhibition": "-19.4% (inactive)"},
      {"smiles": "O=[N+]([O-])c1ccc(F)cc1Oc1nc(-c2cccnc2)nc2ccccc12", "inhibition": "55.1% (active)"},
      {"smiles": "Cc1ccc(-c2cn3cc([N+](=O)[O-])ccc3n2)cc1", "inhibition": "76.3% (active)"},
      {"smiles": "CCC(C)N(C(=O)CSc1nnnn1-c1ccccc1OC)C1CCS(=O)(=O)C1", "note": "(stereo not drawn)", "inhibition": "14.9% (inactive)"}
    ]}
  ]
}
